From PubChem BioAssay (NCATS)
A number with no mark means an inactive call. Records with an inconclusive call do not appear. A call without a number means that no potency is given here. The source made the active and inactive calls. The call rests on the fitted dose curve; in most records, active means well fitted curve in the direction sought with a large enough effect; inconclusive means small, poorly fitted or top-dose-only effect, or another doubt; inactive means no such curve, though single readings can be large; an effect the other way counts as inactive or inconclusive.

Assays:
[1] = system: Zika virus NS2B-NS3 protease; assay: Primary screen GU AMC qHTS for Zika virus inhibitors (AID 1347154); further: nearly all actives have a fitted effect of over 70% in size; further: potency means the concentration at half of the fitted maximal effect
Procedure, shortened: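 Unlinked Zika NS2B hydrophilic domain–NS3 protease complex at 25 nM in 10 mM Tris-HCl pH 8.0, 0.01% Tween 20, with an AMC peptide substrate. Fluorescence change (340/450 nm) over 15 min at room temperature, normalized to controls, fitted to 4-parameter Hill.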

[2] = target: Lysine-specific demethylase 5B (Homo sapiens) (UniProt Q9UGL1); assay: Optimization screen for KDM5B Histone Demethylases FDH coupled qHTS against the LOPAC library (AID 1347166)
Chain of Lysine-specific demethylase 5B (Homo sapiens) (Q9UGL1 whole entry, looked up): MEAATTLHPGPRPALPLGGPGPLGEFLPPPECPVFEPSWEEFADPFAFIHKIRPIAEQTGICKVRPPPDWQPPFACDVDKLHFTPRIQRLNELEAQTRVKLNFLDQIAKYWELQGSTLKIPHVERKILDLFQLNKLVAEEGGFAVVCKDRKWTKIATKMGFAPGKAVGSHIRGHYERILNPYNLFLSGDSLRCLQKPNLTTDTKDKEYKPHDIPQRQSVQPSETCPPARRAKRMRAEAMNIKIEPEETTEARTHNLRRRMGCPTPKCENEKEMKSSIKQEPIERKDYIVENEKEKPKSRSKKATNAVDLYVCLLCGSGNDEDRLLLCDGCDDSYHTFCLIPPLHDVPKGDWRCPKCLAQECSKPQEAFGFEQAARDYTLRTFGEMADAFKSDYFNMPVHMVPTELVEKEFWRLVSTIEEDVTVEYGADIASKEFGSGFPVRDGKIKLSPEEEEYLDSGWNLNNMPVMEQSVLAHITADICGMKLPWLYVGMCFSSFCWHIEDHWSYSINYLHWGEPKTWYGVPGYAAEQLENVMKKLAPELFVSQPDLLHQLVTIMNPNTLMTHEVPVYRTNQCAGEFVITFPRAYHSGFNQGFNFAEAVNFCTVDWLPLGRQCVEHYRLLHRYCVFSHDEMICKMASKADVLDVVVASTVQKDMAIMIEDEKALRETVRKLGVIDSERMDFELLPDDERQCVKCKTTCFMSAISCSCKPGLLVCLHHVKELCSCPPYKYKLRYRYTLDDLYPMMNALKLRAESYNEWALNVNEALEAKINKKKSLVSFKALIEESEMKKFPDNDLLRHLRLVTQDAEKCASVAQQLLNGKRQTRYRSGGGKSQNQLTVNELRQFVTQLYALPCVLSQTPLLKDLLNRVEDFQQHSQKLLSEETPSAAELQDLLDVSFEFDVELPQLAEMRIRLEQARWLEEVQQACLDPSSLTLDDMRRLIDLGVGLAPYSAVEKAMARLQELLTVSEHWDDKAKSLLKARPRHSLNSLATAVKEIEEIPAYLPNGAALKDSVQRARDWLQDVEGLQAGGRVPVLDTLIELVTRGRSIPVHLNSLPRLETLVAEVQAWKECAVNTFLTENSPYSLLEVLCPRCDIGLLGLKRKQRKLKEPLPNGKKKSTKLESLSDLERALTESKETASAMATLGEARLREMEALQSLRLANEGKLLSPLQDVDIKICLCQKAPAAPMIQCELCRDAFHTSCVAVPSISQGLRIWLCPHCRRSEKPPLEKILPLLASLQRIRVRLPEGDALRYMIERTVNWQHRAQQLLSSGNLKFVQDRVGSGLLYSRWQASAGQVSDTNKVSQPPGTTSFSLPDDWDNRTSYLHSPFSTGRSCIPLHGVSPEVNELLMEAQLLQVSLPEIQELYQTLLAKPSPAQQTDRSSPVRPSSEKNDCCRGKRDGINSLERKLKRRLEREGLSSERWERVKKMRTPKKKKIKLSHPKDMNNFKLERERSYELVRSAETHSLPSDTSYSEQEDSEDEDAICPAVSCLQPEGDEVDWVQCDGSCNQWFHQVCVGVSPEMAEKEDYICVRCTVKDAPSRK
Procedure, shortened: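 KDM5BDeltaAP (200nM final) preincubated 10 min with compound, then 12.5uM H3K4Me3, 25uM a-ketoglutarate, ascorbate, Fe(II), NAD+ and FDH added; 50mM HEPES pH 7.5, 0.01% Tween-20. NADH fluorescence (340/450 nm) change over 30 min, room temperature.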

[3] = qHTS to identify inhibitors of the type 1 interferon - major histocompatibility complex class I in skeletal muscle: primary screen against the NCATS Pharmaceutical Collection (AID 1347407);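 further: luminescence of HiBiT knocked into endogenous HLA-B as interferon-induced MHC class I level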; further: potency means the concentration at half of the fitted maximal effect
Procedure, shortened: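 Luminescence from HiBiT-tagged endogenous HLA-B*08:01 served as the read-out of IFN-beta-induced MHC class I in CRISPR-engineered C25cl48 myoblasts. Cells received 4 ng/ml IFN-beta plus compound (high final 46 uM, […]) for 24 h.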

[4] = qHTS for inhibitors of adenylyl cyclases using a fission yeast platform: a pilot screen against the NCATS LOPAC library (AID 1347410)
Procedure, shortened: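 Fission yeast qHTS: CHP2027 cells (AC9-GNAS-PDE4D2, fbp1-GFP), 5x10^6 cells/mL working density, EMM + His/Lys/Ura; LOPAC at up to 57 µM final; 18 h dark, 30C; GFP by laser cytometry. DPI positive control, DMSO vehicle.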

[5] = target: Protein phosphatase 1D (Homo sapiens) (UniProt O15297); assay: RapidFire Mass Spectrometry qHTS Assay for Modulators of WT P53-Induced Phosphatase 1 (WIP1) (AID 1347424);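 further: amount of dephosphorylated VEPPL-S-QETFS peptide product formed by WIP1; series mostly up to about 63 µM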
Chain of Protein phosphatase 1D (Homo sapiens) (O15297 whole entry, looked up): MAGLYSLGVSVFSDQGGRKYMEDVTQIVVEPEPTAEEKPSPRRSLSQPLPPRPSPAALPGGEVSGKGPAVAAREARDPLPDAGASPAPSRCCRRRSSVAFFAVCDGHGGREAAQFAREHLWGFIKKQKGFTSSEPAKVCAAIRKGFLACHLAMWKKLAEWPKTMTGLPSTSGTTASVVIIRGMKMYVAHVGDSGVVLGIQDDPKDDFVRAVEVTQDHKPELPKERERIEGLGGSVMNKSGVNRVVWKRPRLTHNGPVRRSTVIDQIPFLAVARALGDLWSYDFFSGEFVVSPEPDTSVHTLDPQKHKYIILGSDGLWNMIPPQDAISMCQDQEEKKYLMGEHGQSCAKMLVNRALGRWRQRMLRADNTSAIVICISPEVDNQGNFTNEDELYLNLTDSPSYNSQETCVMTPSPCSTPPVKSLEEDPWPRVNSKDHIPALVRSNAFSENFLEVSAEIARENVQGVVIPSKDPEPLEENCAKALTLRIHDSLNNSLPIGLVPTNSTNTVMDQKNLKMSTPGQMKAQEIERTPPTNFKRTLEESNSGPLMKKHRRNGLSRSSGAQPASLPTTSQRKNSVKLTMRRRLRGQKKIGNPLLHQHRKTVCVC
Procedure, shortened: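 10 nM WIP1 preincubated with compounds 1 hr at room temperature in pH 7.5 Tris buffer with 30 mM MgCl2, 1 mM TCEP; 2 uM VEPPL-pS-QETFS phosphopeptide for 5 min, formic acid quench; dephosphorylated product quantified by RapidFire MS against labelled standard.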

[6] = target: Protein phosphatase 1D (Homo sapiens) (UniProt O15297); assay: Rhodamine-PBP qHTS Assay for Modulators of WT P53-Induced Phosphatase 1 (WIP1) (AID 1347425)
Procedure, shortened: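 5 nM WIP1 + 10 uM Rh-PBP, 50 mM Tris pH 7.5, 30 mM MgCl2, 1 mM TCEP, 0.1 mM EGTA, BSA; cpds pinned, 1 hr RT; + 10 uM phosphopeptide; fluorescence 1-min reads x 11 min; delta = f1 - f0.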

[7] = qHTS to identify inhibitors of the type 1 interferon - major histocompatibility complex class I in skeletal muscle: primary screen against the NCATS LOPAC collection (AID 1347405);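 further: lytic HiBiT luminescence reporting HLA-B protein level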; further: potency means the concentration at half of the fitted maximal effect
Procedure, shortened: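 CRISPR-engineered immortalized human myoblasts (C25cl48) with HiBiT fused to endogenous HLA-B*08:01, stimulated with 4 ng/ml IFN-beta. LOPAC compounds tested as a 7-point 1:4.3 titration (top 46 uM final), 24 h at 37 C; lytic HiBiT luminescence read.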

[8] = Validation qHTS assay for inhibitors of Activation Induced Cytidine Deaminase (AID): UDG Counterscreen signal (AID 1347427)
Procedure, shortened: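 Counterscreen read of UDG activity (2 U/mL, 4/3x) in the FRET deamination format with AID (1 uM, 4/3x), DJC20/DJC23 substrates (250 nM, 4x), 4 h at room temperature. NaOH stop, fluorescence at 560 ex/665 em.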

[9] = target: Single-stranded DNA cytosine deaminase (Homo sapiens) (UniProt Q9GZX7); assay: Validation qHTS assay for inhibitors of Activation Induced Cytidine Deaminase (AID): AID signal (AID 1347429)
Chain of Single-stranded DNA cytosine deaminase (Homo sapiens) (Q9GZX7 whole entry, looked up): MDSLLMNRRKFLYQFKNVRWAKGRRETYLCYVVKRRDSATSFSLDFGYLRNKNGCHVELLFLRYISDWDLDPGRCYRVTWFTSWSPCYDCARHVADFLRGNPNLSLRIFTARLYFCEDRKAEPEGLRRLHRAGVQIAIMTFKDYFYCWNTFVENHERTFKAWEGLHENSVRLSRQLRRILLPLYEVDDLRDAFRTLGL
Procedure, shortened: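 FRET deamination assay: 1 uM AID (4/3x stock) with UDG, compound up to 114 uM, then 250 nM DJC20/DJC23 substrate (4x stock) for 4 hr at room temperature. NaOH added, 30 min; fluorescence read 540/590 nm.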

[10] = Primary qHTS for inhibitors of La Crosse Virus (LACV) - induced cell death in SH-SY5Y cells (AID 1508616);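 further: top concentration of the series differs between compounds; higher means more rescue of cells from virus-induced death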
Procedure, shortened: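 SH-SY5Y cells (6000/well) plated 24 h, then given compounds by pin transfer and LACV at 0.01 MOI for 6 days at 37C. Viability measured by ATPLite luminescence, normalized to infected DMSO and uninfected DMSO.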

[11] = qHTS to identify inhibitors of the type 1 interferon - major histocompatibility complex class I in skeletal muscle: primary screen against the NCATS Mechanism Interrogation Plate v5.0 (MIPE) Libary (AID 1347411); further: nearly all actives have a fitted effect of over 65% in size
Procedure, shortened: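 Immortalized human myoblasts (C25cl48) with HiBit knocked into endogenous HLA-B*08:01 were stimulated with 4 ng/ml IFN-beta and given compounds in 11-point 1:3 titration from 46 uM. After 24 h at 37 C, lytic HiBiT luminescence was read.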

With CNCCC(Oc1ccc(C(F)(F)F)cc1)c1ccccc1 (centres undefined) the Potency [1] was “inactive”, the outcome [2] was “inactive” and the Potency [3] was “inactive”. For the same molecule, the outcome [4] was “inactive”, the outcome [5] was “inactive” and the outcome [6] was “inactive”.
For C=Cc1c(C)c2cc3[nH]c(cc4nc(cc5nc(cc1[nH]2)C(C)=C5CCC(=O)O)C(CCC(=O)O)=C4C)c(C)c3C=C, the Potency [1] was “inactive”, the Potency [7] was “inactive” and the outcome [4] was “inactive”. The outcome [6] was “inactive”, the Potency [8] was “inactive” and the Potency [9] was “inactive”. For the same molecule, the outcome [10] was “inactive”.
In the case of CC(=O)OCC(=O)[C@@]1(O)CC[C@H]2[C@@H]3CCC4=CC(=O)CC[C@]4(C)[C@H]3C(=O)C[C@@]21C, the Potency [1] is reported as “inactive”, the outcome [2] is reported as “inactive” and the Potency [7] is reported as “inactive”. For the same molecule, the outcome [4] was “inactive”, the Potency [11] was “inactive” and the outcome [6] was “inactive”. The Potency [8] was “inactive”, the Potency [9] was “inactive” and the outcome [10] was “inactive”.
With [Cl][In]([Cl])[Cl] the Potency [1] was 11.2 µM (active) and the Potency [3] was “inactive”.
With C[C@]12CC[C@@H]3c4ccc(O)cc4CC[C@H]3[C@@H]1CCC2=O the Potency [1] was “inactive”, the outcome [2] was “inactive” and the Potency [7] was “inactive”. For the same molecule, the Potency [3] was “inactive”, the outcome [4] was “inactive” and the outcome [6] was “inactive”. For the same molecule, the Potency [8] was “inactive” and the Potency [9] was “inactive”.
For Nc1ncnc2c1ncn2[C@@H]1O[C@H](CO)[C@@H](O)[C@H]1O, the Potency [1] was “inactive”, the outcome [2] was “inactive” and the Potency [7] was “inactive”. For the same molecule, the outcome [4] was “inactive”, the Potency [11] was “inactive” and the outcome [5] was “inactive”. The outcome [6] was “inactive”, the Potency [8] was “inactive” and the Potency [9] was “inactive”.
With NC1CCN(c2cccc(Cl)n2)CC1 the Potency [1] was “inactive”, the outcome [2] was “inactive” and the Potency [3] was “inactive”. For the same molecule, the outcome [5] was “inactive”, the outcome [6] was “inactive” and the Potency [8] was “inactive”. The Potency [9] was “inactive” and the outcome [10] was “inactive”.
For CCN(CC)CCNC(=O)c1c(C)[nH]c(/C=C2\C(=O)Nc3ccc(F)cc32)c1C, the Potency [1] was “inactive”, the Potency [7] was 10 µM (active) and the Potency [3] was 10.5 µM (active). The outcome [4] was “inactive”, the outcome [5] was “inactive” and the outcome [10] was “inactive”.
For CC1=C(CC(=O)O)c2cc(F)ccc2/C1=C\c1ccc(S(C)(=O)=O)cc1, the Potency [1] was “inactive”, the outcome [2] was “inactive” and the Potency [7] was “inactive”. For the same molecule, the Potency [3] was “inactive”, the outcome [4] was “inactive” and the outcome [6] was “inactive”. For the same molecule, the Potency [8] was “inactive”, the Potency [9] was “inactive” and the outcome [10] was “inactive”.
In the case of CCCCOC(=O)c1ccc(O)cc1, the Potency [1] is reported as “inactive”, the Potency [3] is reported as “inactive” and the outcome [5] is reported as “inactive”. The outcome [6] was “inactive”.
In the case of CN(C)CCCN1c2ccccc2CCc2ccccc21, the Potency [1] is reported as “inactive”, the outcome [2] is reported as “inactive” and the outcome [4] is reported as “inactive”. The outcome [5] was “inactive” and the outcome [6] was “inactive”.
In the case of CN1CCN(C2Cc3ccccc3Sc3ccc(Cl)cc32)CC1 (centres undefined), the Potency [1] is reported as “inactive”, the outcome [2] is reported as “inactive” and the outcome [4] is reported as “inactive”. The outcome [5] was “inactive”, the outcome [6] was “inactive” and the Potency [8] was “inactive”. The Potency [9] was “inactive” and the outcome [10] was “inactive”.
For NC(=O)c1ncn([C@@H]2O[C@H](CO)[C@@H](O)[C@H]2O)c1N, the Potency [1] was “inactive”, the Potency [3] was “inactive” and the Potency [11] was “inactive”. For the same molecule, the outcome [5] was “inactive” and the outcome [6] was “inactive”.
For CCN(CC)C(C)CN1c2ccccc2Sc2ccccc21 (centres undefined), the Potency [1] was “inactive”, the outcome [2] was “inactive” and the Potency [7] was “inactive”. The outcome [4] was “inactive”, the outcome [5] was “inactive” and the outcome [6] was “inactive”. The Potency [8] was “inactive”, the Potency [9] was “inactive” and the outcome [10] was “inactive”.
In the case of CC(C)(C)[C@]1(O)CCN2C[C@H]3c4ccccc4CCc4cccc(c43)[C@@H]2C1, the Potency [1] is reported as “inactive”, the outcome [2] is reported as “inactive” and the Potency [7] is reported as “inactive”. The outcome [4] was “inactive”, the Potency [8] was “inactive” and the Potency [9] was “inactive”.
In the case of CCCCN(CCCC)CC(O)c1cc(Cl)cc2c1-c1ccc(Cl)cc1/C2=C/c1ccc(Cl)cc1 (centres undefined), the Potency [1] is reported as “inactive”, the Potency [7] is reported as “inactive” and the Potency [3] is reported as “inactive”. For the same molecule, the outcome [4] was “inactive”, the Potency [11] was “inactive” and the outcome [5] was “inactive”. For the same molecule, the outcome [6] was “inactive” and the outcome [10] was “inactive”.
For CC(C)NC[C@H](O)c1ccc(O)c(O)c1, the Potency [1] was “inactive”, the Potency [7] was “inactive” and the outcome [4] was “inactive”. The Potency [8] was “inactive”, the Potency [9] was “inactive” and the outcome [10] was “inactive”.
With CC1=C(CC(=O)O)c2cc(F)ccc2/C1=C\c1ccc(S(C)=O)cc1 (centres undefined) the Potency [1] was “inactive”, the Potency [7] was “inactive” and the outcome [4] was “inactive”. For the same molecule, the outcome [5] was “inactive”, the outcome [6] was “inactive” and the Potency [8] was “inactive”. The Potency [9] was “inactive” and the outcome [10] was “inactive”.
In the case of COCCOC(=O)C1=C(C)NC(C)=C(C(=O)OC/C=C/c2ccccc2)C1c1cccc([N+](=O)[O-])c1 (centres undefined), the Potency [1] is reported as “inactive”, the outcome [2] is reported as “inactive” and the Potency [7] is reported as 22.4 µM (active). For the same molecule, the outcome [4] was “inactive”, the outcome [6] was “inactive” and the Potency [8] was “inactive”. For the same molecule, the Potency [9] was “inactive” and the outcome [10] was “inactive”.
With Cc1cc(O)cc2c1O[C@](C)(CCC[C@H](C)CCC[C@H](C)CCCC(C)C)CC2 the Potency [1] was “inactive”, the Potency [3] was “inactive” and the outcome [5] was “inactive”. The outcome [6] was “inactive” and the outcome [10] was “inactive”.
With CC[C@@]1(c2ccccc2)NC(=O)N(C)C1=O the Potency [1] was “inactive”, the Potency [3] was “inactive” and the outcome [5] was “inactive”. For the same molecule, the outcome [6] was “inactive” and the outcome [10] was “inactive”.
With CC(C)(C)C(=O)NCCCC(=O)O the Potency [1] was “inactive”, the Potency [3] was “inactive” and the outcome [5] was “inactive”. For the same molecule, the outcome [6] was “inactive” and the outcome [10] was “inactive”.
With NS(=O)(=O)c1cc2c(cc1Cl)NC(CSCc1ccccc1)=NS2(=O)=O the Potency [1] was “inactive”, the Potency [3] was “inactive” and the outcome [5] was “inactive”. For the same molecule, the outcome [6] was “inactive” and the outcome [10] was “inactive”.
In the case of CC1(C)Oc2ccc(C#N)cc2[C@@H](N2CCCC2=O)[C@@H]1O, the Potency [1] is reported as “inactive”, the Potency [3] is reported as “inactive” and the outcome [5] is reported as “inactive”. The outcome [6] was “inactive” and the outcome [10] was “inactive”.
With C/C(=C(\CCOP(=O)(O)O)SC(=O)c1ccccc1)N(C=O)Cc1cnc(C)nc1N the activity change, negative = inhibition [1] was 0.0847% [at 4.99 µM], the activity change, negative = inhibition [3] was -12.9% [at 3.83 µM] and the activity change, negative = inhibition [5] was 3.91% [at 6.17 µM]. The activity change, negative = inhibition [6] was -15.2% [at 4.81 µM].
For CN(C)CCN(Cc1ccccc1)c1ccccn1, the Potency [1] was “inactive”, the Potency [3] was “inactive” and the outcome [5] was “inactive”. For the same molecule, the outcome [6] was “inactive” and the outcome [10] was “inactive”.
With O=C(O)[C@H](O)c1ccccc1 the Potency [1] was “inactive”, the Potency [3] was “inactive” and the outcome [5] was “inactive”. For the same molecule, the outcome [6] was “inactive”.
With C[C@@H](O)[C@H](N)C(=O)O the Potency [1] was “inactive”, the Potency [3] was “inactive” and the outcome [5] was “inactive”. The outcome [6] was “inactive” and the outcome [10] was “inactive”.
With O=S(=O)(O)NC1CCCCC1 the Potency [1] was “inactive”, the Potency [3] was “inactive” and the outcome [5] was “inactive”. For the same molecule, the outcome [6] was “inactive” and the outcome [10] was “inactive”.
In the case of CC1CC(OC(=O)C(O)c2ccccc2)CC(C)(C)N1C (centres undefined), the Potency [1] is reported as “inactive”, the Potency [3] is reported as “inactive” and the outcome [5] is reported as “inactive”. For the same molecule, the outcome [6] was “inactive” and the outcome [10] was “inactive”.
